PMC4336329 (PLoS ONE, 2015)
Among all 310,000 compounds or so, about 14,000 (4.5%) showed an effect of 50% or more. The effect is printed as a negative number. The list comes from a sample in which strong results are over-represented; it also holds similar structures and randomly drawn compounds.

Each molecule was assayed against human ether-à-go-go-related gene (hERG) potassium channel (human, UniProt Q12809) (assay: primary screen, population patch clamp on CHO cells stably expressing hERG; higher = less effect of the substance).
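Note: peak tail current of the secondary pulse compared with the same well before compound.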

Chain of human ether-à-go-go-related gene (hERG) potassium channel (Q12809 whole entry, looked up): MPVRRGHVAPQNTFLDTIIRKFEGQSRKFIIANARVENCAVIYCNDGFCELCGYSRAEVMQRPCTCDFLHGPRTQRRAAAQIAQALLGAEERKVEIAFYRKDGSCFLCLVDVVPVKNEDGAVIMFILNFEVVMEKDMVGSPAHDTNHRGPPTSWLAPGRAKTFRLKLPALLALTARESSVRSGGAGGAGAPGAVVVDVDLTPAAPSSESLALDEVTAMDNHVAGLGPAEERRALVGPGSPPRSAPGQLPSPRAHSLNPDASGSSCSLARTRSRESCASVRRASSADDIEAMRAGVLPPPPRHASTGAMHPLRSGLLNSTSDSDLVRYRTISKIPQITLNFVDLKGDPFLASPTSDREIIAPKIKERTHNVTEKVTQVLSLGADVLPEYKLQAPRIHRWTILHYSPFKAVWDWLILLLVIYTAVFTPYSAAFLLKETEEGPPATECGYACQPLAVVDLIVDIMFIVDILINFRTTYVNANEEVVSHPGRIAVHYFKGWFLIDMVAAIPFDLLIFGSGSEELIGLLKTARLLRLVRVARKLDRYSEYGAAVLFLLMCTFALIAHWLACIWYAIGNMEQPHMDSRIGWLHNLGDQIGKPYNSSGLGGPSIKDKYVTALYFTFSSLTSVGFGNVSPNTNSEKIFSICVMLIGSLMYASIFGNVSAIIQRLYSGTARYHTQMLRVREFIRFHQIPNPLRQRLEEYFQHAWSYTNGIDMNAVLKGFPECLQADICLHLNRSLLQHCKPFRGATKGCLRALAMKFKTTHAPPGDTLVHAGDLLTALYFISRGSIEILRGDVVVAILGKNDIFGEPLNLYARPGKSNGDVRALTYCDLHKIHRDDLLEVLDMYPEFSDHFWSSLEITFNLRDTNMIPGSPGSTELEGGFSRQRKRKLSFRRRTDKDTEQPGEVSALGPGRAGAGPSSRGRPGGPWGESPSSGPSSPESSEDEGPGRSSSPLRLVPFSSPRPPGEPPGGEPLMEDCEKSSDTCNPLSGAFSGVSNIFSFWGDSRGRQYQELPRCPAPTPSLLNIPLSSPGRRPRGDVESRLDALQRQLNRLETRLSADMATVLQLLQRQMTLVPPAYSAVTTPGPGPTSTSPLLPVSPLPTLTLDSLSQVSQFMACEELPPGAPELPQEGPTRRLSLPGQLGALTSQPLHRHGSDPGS

Structure (SMILES) | hERG current change (%, negative = inhibition) at 10uM [%]
CCOC(=O)Cc1csc(NC(=O)c2cc(=O)c3ccccc3o2)n1 | -12.3
CN(C)CCCN(CCCNC(=O)/C=N/O)Cc1ccccc1 | 1.31
CCCn1c(SCC(=O)Nc2cccc(C(=O)OCC)c2)nnc1-c1ccoc1C | -2.61
Cn1c(SCc2ccccc2Cl)nc(C(F)(F)F)cc1=O | 1.65
CC1(C)CC(=O)/C(=C(\O)CCCN2C(=O)c3ccccc3C2=O)C(=NCCO)C1 | 11.7
CCCc1nc2ccccc2c(=O)n1-c1ccc(OC)cc1 | 9.5
CCN(CC(=O)NCc1ccco1)S(=O)(=O)c1ccc(F)cc1 | 5.61
CCOC(=O)CC12CN3CN(C1)CC(CC(=O)OCC)(C3)C2=O | 8.62
Cc1cc(C)n(CCNC(=O)c2cc(COc3ccc4ncccc4c3)on2)n1 | -3.15
Br.CC(C)(C)C(=O)Cn1c(=N)n(Cc2ccccc2Cl)c2ccccc21 | -49.2
CCn1c(=N)n(CC(O)COc2cccc(C)c2)c2ccccc21.Cl (stereo not shown) | -58.6
O=C(CCN1CCN(c2ccccc2)CC1)Nc1ccccc1 | -22.9
Cn1c(=O)c2c(=O)cc(NNC(=O)C(C)(C)C)[nH]c2n(C)c1=O | 0.349
Cl.FC(F)(F)c1ccc2c(c1)N(CCCN1CCN(CCCl)CC1)c1ccccc1S2 | -8.34
C1CCCCC1.OCCN1CCN(C2Cc3cc(Cl)ccc3Sc3ccc(Cl)cc32)CC1 (stereo not shown) | 9.86
CCCCOC(=O)n1c(SCC(=O)N(CC)CC)nc2ccccc21 | -34.7
Cc1ccc(OCC(=O)c2ccc(Cl)s2)c([N+](=O)[O-])n1 | 2.66
CC1CCCCN1C(=O)NC1CC(=O)N(c2ccc3c(c2)OCCO3)C1 (stereo not shown) | 5.7
CCOC(=O)COc1ccc(S(=O)(=O)NCc2ccco2)cc1 | -1.53
CN1C2CCC1CC(OC(=O)c1ccc(Cl)cc1)(C(=O)O)C2.Cl (stereo not shown) | 1.82
CCOC(=O)/C(C#N)=C/c1ccc(OC(=O)c2ccccn2)cc1 | -5.99
CCCC(C)NC(=O)Cc1ccccc1[N+](=O)[O-] (stereo not shown) | 2.52

Structure (SMILES) | hERG current change (%, negative = inhibition) at 10uM [%]
Cc1cccc(C2c3[nH]c4ccccc4c3CCN2Cc2cccn2-c2ncccn2)c1 (stereo not shown) | -77.8
COc1cccc(-c2cc(=O)[nH][nH]2)c1 | 18
Cc1cc(C)c(NC(=O)COC(=O)c2ccc([N+](=O)[O-])s2)c(C)c1 | 0.0437
COc1ccc(Nc2nc(N)nc(CSC(=S)N3CCC(C)CC3)n2)cc1 | -5.86
CSCCC(NC(=O)c1ccco1)C(=O)NCC(c1ccccc1)N(C)C (stereo not shown) | -9.02
COc1ccc(C(CNC(=O)c2cc3ccccc3cc2OC)N2CCCC2)cc1 (stereo not shown) | -67.5
COc1ccc(C(=O)Nc2ccc(CN3CCOCC3)cc2)cc1 | -1.82
COCCn1c(-c2ccc(Br)cc2)csc1=Nc1cccnc1 | -14.2
Cn1c(SCC(=O)Nc2ccccc2F)nc2c(c1=O)SCC2 | -9.41
Cc1ccc(NC(=O)[C@H](NC(=O)[C@@H]2Cc3ccccc3CN2)c2ccccc2)cc1 | -64.1
CCCC[C@H](CN[C@@H](CNC)[C@H](C)CC)NCCC12CCC(CC1)C2 | 10.4
COCCn1c(C)cc(C(=O)COC(=O)c2ccc(-n3nc(C)cc3C)cc2)c1C | 2.16
CCOC(=O)Nc1ccc2c(c1)Sc1ccccc1N2C(=O)CCN1CCOCC1 | -17.6
CCC(CC)NC(=O)C1CCN(S(=O)(=O)c2cccs2)CC1 | 1.92
C/C(CC(=O)Nc1ccc(Cl)cc1Cl)=N\NC(=O)C(=O)NCCO | 6.64
O=c1c2cc(NC(=S)NC3CCCC3)ccc2nc2n1CCCCC2 | -59.6
CC(=O)Nc1ccc(S(=O)(=O)N(CC(=O)Nc2cc(C)on2)Cc2ccc(F)cc2)cc1 | -11.5
CCc1ccc(OCC(=O)N(C)C)c(Br)c1 | -7.33
Cc1ccc(Cl)cc1N1CCN(C(=O)CNC(=O)c2ccc(Br)o2)CC1 | -55.9
O=C1C2C3C=CC(C4CC34)C2C(=O)N1c1cc(Cl)ccn1 (stereo not shown) | 2.55
CC(C)[C@H](NC(=O)NCCc1ccc(Cl)cc1)C(=O)O | 5.9
Cn1c(C(=O)NCCCN2CCN(c3cccc(Cl)c3)CC2)cc2c(=O)n(C)c3ccccc3c21 | 9.13

Structure (SMILES) | hERG current change (%, negative = inhibition) at 10uM [%]
O=C1c2ccccc2C(=O)C12OC2c1ccc(Cl)cc1Cl (stereo not shown) | 4.07
CCN(CC)CCn1c2c(c(SCC(=O)Nc3cc(OC)cc(OC)c3)nc1=O)CCC2 | -70.1
COc1cc(C(=O)N(C)CCOc2ccccc2)ccc1OCC(=O)Nc1cccc(C(F)(F)F)c1 | -14.2
O=C(/C=C/c1ccc(Br)cc1)NC1CCCCCC1 | -4.17
COc1cc(CNCCCN2CCOCC2)cc(Br)c1OCc1ccc(Cl)cc1.Cl | -35.5
O=C(C1=C[C@@H](C2CCCCC2)C[C@@H](OCCCCO)O1)N1CCN(Cc2ccc3c(c2)OCO3)CC1 | -45.1
Cn1nc([N+](=O)[O-])nc1Oc1ccccc1C(=O)N1CCOCC1 | 17.4
O=C(Nc1ccc(N2CCCCC2)cc1)c1cc(S(=O)(=O)N2CCOCC2)ccc1F | -9.76
Cc1cc(C)c(NC(=O)CSc2nc3ccccc3c(=O)n2CCCN2CCOCC2)c(C)c1 | -47.6
O=C1CN(C(=O)c2ccc(Br)o2)C(c2ccccc2)c2cc(Br)ccc2N1 (stereo not shown) | -23.6
COc1ccc(S(=O)(=O)N2CCC(c3nc4ccccc4[nH]3)CC2)cc1 | 10.3
COc1ccc(-c2cc(C)nc(SCC(=O)c3cccc([N+](=O)[O-])c3)n2)cc1 | 0.439
CCOC(=O)c1cccc(NC(=O)CNC(=O)C2CCCCC2)c1 | -3.8
O=C(O)C(=O)O.c1ccc(-c2ccccc2OCCCN2CCCC2)cc1 | -65
C=CCn1c(O)c(C=Nc2c(C)n(C)n(-c3ccccc3)c2=O)c(=O)[nH]c1=O | -81.6
COc1ccc2nc(NC(=O)[C@@H]3CCCN3C(=O)c3cccs3)sc2c1 | -56.4
Cc1csc(NC(=O)CSc2nnc(-c3ccoc3C)n2Cc2ccco2)n1 | -82
CCN(CC)C(=O)Cn1cc(C(=O)C(=O)N2CCN(c3ccc([N+](=O)[O-])cc3)CC2)c2ccccc21 | -65.8
O=C(CSc1ccc(-c2ccco2)nn1)Nc1ccccc1F | -43.4
CC1CCN(c2nc3ccccc3nc2C(C#N)C(=O)OC2CCCCC2)CC1 (stereo not shown) | 11.3
